# Target: Serine/threonine-protein kinase PAK 2 (Homo sapiens) (UniProt Q13177)
# Details: at 0.1 µM
# 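Further: values are mean percent inhibition of PAK2.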
# Sequence of Serine/threonine-protein kinase PAK 2 (Homo sapiens) (Q13177 whole entry): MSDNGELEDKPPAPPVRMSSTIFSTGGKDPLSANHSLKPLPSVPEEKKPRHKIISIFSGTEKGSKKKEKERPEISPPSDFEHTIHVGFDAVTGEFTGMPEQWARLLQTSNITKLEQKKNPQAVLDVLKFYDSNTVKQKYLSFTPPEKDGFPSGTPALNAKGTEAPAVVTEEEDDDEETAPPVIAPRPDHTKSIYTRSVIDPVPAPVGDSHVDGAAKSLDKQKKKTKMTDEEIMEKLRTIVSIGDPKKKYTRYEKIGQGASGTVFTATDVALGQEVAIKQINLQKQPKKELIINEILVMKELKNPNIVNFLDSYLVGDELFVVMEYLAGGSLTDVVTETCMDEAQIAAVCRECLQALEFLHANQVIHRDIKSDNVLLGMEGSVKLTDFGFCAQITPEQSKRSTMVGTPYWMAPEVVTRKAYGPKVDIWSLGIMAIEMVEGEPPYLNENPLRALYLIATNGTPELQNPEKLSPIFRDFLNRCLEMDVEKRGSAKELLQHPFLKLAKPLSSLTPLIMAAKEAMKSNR
row,Structure (SMILES),inhibition
1,CN1CCC(n2cnc(-c3ccc(F)cc3)c2-c2ccnc(N)n2)CC1,0.07%
2,NC(=O)c1sc(-n2cnc3ccc(C(F)(F)F)cc32)cc1OCc1ccccc1Br,0.77%
3,CN(C)CCOc1ccc(-c2nc(-c3ccncc3)c(-c3ccc4c(c3)CC/C4=N\O)[nH]2)cc1,2.66%
4,CCCN(CCS(C)(=O)=O)Cc1ccc(-c2ccc3ncnc(Nc4ccc(OCc5cccc(F)c5)c(Cl)c4)c3c2)o1,0.72%
5,CCc1nn2ncccc2c1-c1ccnc(NC2CC2)n1,1.85%
6,CCNC(=O)O[C@H]1CN[C@H](C#Cc2cc3ncnc(Nc4ccc(OCc5cccc(F)c5)c(Cl)c4)c3s2)C1,1.21%
7,CNC(=O)c1cccc(C#Cc2cncnc2Nc2ccc(OCc3cccc(F)c3)c(Cl)c2)c1,0.68%
8,CCN1CCC(CC(=O)Nc2n[nH]c3nnc(-c4cccc(F)c4F)cc23)CC1,2.09%
9,c1cc(-c2cnn3nc(N4CCOCC4)ccc23)nc(NC2CC2)n1,3.69%
10,CS(=O)(=O)CCNCc1coc(-c2ccc3ncnc(Nc4ccc(OCc5ccccc5)cc4)c3c2)c1,0.82%
11,COc1ccc(-c2cc3c(N)ncnc3o2)cc1,-2.02%
12,N#Cc1c(NC(=O)CN2CCOCC2)sc2c1CCCC2,1.25%
13,Clc1ccc(-c2nn3ncccc3c2-c2ccnc(Nc3ccccc3)n2)cc1,1.12%
14,COc1cc(/C=N/Nc2ncnc3[nH]ncc23)ccc1O,2.22%
15,CC(C)(CO)CNC(=O)c1ccc2c(c1)/C(=N/Nc1ccc(S(N)(=O)=O)cc1)C(=O)N2,-1.4%
16,Cc1ccc(O)cc1Nc1ccnc2cc(-c3ccccn3)ccc12,3.37%

# From ChEMBL document CHEMBL1961873, “Compounds: GSK PKIS; Assays: Nanosyn kinase panel” (2012)
